Screening results: PubChem, National Center for Advancing Translational Sciences (NCATS)
HEK293 tox – HEK 293 cell cytotoxicity | HEK 293 viability, ATP luminescence (CellTiter-Glo), 48-72 h | Potency, µM (doses to about 115 µM), without a hit: at the top dose activity change, negative = cytotoxicity, most hits filed as inhibitors | hit rate 6.6% among 94,000; also: nearly all actives have a fitted effect of over 60% in size
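HEK 293 cells seeded at 250 cells/well were exposed to compound for 48 or 72 hr at 37 degree Celsius. Viability taken as ATP content by CellTiter-Glo luminescence.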
GPT2 inh – inhibitors of human GPT2 alanine aminotransferase; Recombinant GPT2, coupled pyruvate oxidase/HRP Amplex Red fluorescence; Potency, µM (top dose mostly 57.7 µM), inactives show top-dose activity change, negative = inhibition, actives largely listed as inhibitors; hit rate 0.25% among 100,000; Q8TD30; also: nearly all actives have a fitted effect of over 60% in size
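Fluorescence read-out: pyruvate from GPT2 turnover coupled to pyruvate oxidase, HRP and Amplex Red (0.2mM ThPP, 0.2U/mL PO and HRP, 50uM Amplex final). Substrates 250uM a-KG, 2mM L-alanine; enzyme 10ng/uL; 30 min RT.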
3T3 cytotox – cytotoxic compounds in NIH 3T3 cells; AID 1345082; hit rate 4.3% among 94,000; Potency, µM (titrated, usually from 96.7 µM), inactives show top-dose activity change, negative = cytotoxicity, hits mostly inhibitors; NIH 3T3 viability, CellTiter-Glo ATP luminescence, 48-72 h; also: nearly all actives have a fitted effect of over 55% in size
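Cytotoxicity was measured by CellTiter-Glo ATP luminescence after 48 or 72 h compound exposure at 37 °C. Mouse NIH 3T3 fibroblasts were seeded at 400 cells/well and dosed by 23 nL pin transfer.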
hNpr1 antagonist – human Npr1 receptor antagonism. P16066. HEK293 hNpr1 GloSensor cGMP, ANP-stimulated luminescence. Potency, µM (series often up to 46.3 µM), without a hit: at the top dose activity change, negative = inhibition, hits mostly inhibitors. hit rate 1.6% among 76,000. AID 1347048; calls by dose curve; also: nearly all actives have a fitted effect of over 60% in size
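Compound pre-incubated 30 min at room temperature on GloSensor-loaded HEK293 cells stably carrying hNpr1 and the pGS-40F cGMP biosensor. Stimulation uses hNppA at 0.1 nM final; luminescence is taken at baseline and 20 min post-agonist.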
FLuc inh – Photinus pyralis luciferase inhibition; Potency, µM (series often up to 115 µM), actives largely listed as inhibitors; purified P. pyralis luciferase, luminescence, biochemical; P08659; hit rate 2.5% among 76,000; AID 1347043; also: nearly all actives have a fitted effect of over 65% in size
Target sequence (P08659 whole entry, looked up): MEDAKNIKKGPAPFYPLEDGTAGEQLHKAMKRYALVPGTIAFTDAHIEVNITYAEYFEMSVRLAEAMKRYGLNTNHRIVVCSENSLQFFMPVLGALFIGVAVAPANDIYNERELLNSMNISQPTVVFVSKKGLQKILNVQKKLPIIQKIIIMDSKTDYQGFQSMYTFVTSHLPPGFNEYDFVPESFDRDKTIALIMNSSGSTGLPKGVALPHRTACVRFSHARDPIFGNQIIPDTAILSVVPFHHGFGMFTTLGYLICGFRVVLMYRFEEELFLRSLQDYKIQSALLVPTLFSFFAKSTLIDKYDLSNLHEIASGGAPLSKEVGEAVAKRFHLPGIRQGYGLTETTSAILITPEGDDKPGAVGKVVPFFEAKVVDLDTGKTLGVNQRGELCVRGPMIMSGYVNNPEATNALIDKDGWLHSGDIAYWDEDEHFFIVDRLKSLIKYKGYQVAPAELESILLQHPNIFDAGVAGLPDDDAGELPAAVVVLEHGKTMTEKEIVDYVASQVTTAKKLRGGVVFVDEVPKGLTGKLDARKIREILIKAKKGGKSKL
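Cell-free enzyme assay, 10nM P. pyralis luciferase, luciferin and ATP each at 10uM. Inhibition profiled over a 6-point titration, read as luminescence.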
Numbers without * were called inactive; i = inactive; ? = inconclusive; . = no result given; [ ] = remark or other dose. Only some compounds are listed: those with a hit (about 10% of all), similar ones and a draw of the others. Unless noted, calls follow the shape of the dose curve; as a rule, active = well fitted curve in the direction sought with a large enough effect; inconclusive = small, poorly fitted or top-dose-only effect, or another doubt; inactive = no such curve, though single readings can be large; an effect the other way counts as inactive or inconclusive. % is scaled to controls: 0 for no effect and ±100 for the full control effect; potency is read from the fitted curve at half-maximal effect.

SMILES | HEK293 tox | GPT2 inh | 3T3 cytotox | hNpr1 antagonist | FLuc inh
O=C(NC1CCN(c2cc(-c3ccccc3)[nH]n2)CC1)c1ccc2ccccc2n1 | 50µM* | i | 28µM* | -24% | i
COc1ccccc1C(=O)NC1CCCN(c2cc(-c3ccc(F)cc3)[nH]n2)C1 (stereo not given) | ? | -23% | ? | -18% | ?
CN1CCCC2(Cc3ccccc3CN([S+](C)(=O)[O-])C2)C1 (stereo not given) | i | i | i | . | .
O=C(c1ccc(OC(F)(F)F)cc1)N1CCC(c2n[nH]c(=O)n2-c2ccccc2)CC1 | -15% | i | -20% | 2% | i
COc1ccc(-c2cn3c(n2)CO[C@@H](CNS(C)(=O)=O)C3)cc1 | -5%[172 µM] | 0%[88.5 µM] | -4%[138 µM] | -1%[70.6 µM] | 56µM*
O=C(O)CC1(CC(=O)N[C@@H]2C=C(C(=O)N[C@H]3CCCNC3=O)C[C@@H](O)[C@@H]2O)CCCC1 | -7% | 0% | -15% | 0% | i
COc1ccc(C)cc1NC(=O)Cn1c(-c2ccc(Cl)cc2)nc(C)c(CCO)c1=O | ? | -4% | -1% | 1% | i
Cc1ccc(N2CCN(C(=O)c3cc4n(n3)CC(c3ccc(Cl)cc3)OC4)CC2)cc1 (stereo not given) | ? | -7% | ? | ? | i
COC(=O)[C@@H]1Cc2c([nH]c3ccccc23)[C@H]2C[C@@H](NC3CC3)C[C@@H](c3ccc(F)cc3)N21 | 8.9µM* | -24%[88.5 µM] | 28µM* | ? | i
c1ccc(CC2=NOC3(CCN(C4COC4)CC3)C2)cc1 | i | -3%[88.5 µM] | i | . | .
Cc1noc([C@@H](C)NC(=O)c2cc(C)n(C)n2)c1C(=O)O | -17%[230 µM] | ? | -27%[174 µM] | -2%[70.6 µM] | i
CNC(=O)CCn1ncc2cc(OCc3ccccc3-c3cccnc3OC)ccc21 | ? | 5%[88.5 µM] | ? | 3%[70.6 µM] | ?
COc1cc(O)ccc1CN1CCCC2(Cc3ccccc3CNC2=O)C1 (stereo not given) | -16% | i | -18% | . | .
O=C(NC1CCCCC1)N1CCC(Cc2nncn2CC2CC2)CC1 | i | -13% | -7% | 0% | i
COc1ccc(N2CC3CCC(C2)N3Cc2ccc(NC(C)=O)cc2)cc1 | -1% | ? | 1% | . | .
O=C(c1nnc(COc2cc(F)cc(F)c2)n1-c1ccccc1)N1CCC[C@@H]1c1cccc(F)c1 | ? | 2% | 40µM* | -2% | i
O=C(NCCc1ccc(Cl)cc1)c1nc(-c2ccc(Cl)cc2Cl)c2cnccn12 | ? | -1% | -26% | . | .
COC1CCCN(c2cc(-c3cccnc3)nc3c(C)noc23)C1 (stereo not given) | ? | -8%[88.5 µM] | 35µM* | -3%[70.6 µM] | i
COc1cc2c(cc1C(=O)N1CCC3(CC1)c1nc[nH]c1CCN3C)CCC2 | -10% | i | -4% | 11% | i
COc1ccc(CN2Cc3[nH]cnc3C[C@H]2c2nc(-c3ccc(C)cc3)no2)cc1 | 100µM* | 4%[88.5 µM] | 79µM* | -22%[70.6 µM] | 40µM*
COc1ccc(C(=O)N2CCCC(Cc3ncc(C)n3C(C)C)C2)cn1 (stereo not given) | -13% | -1% | -27% | 9% | i
O=C(Cn1c(=O)oc2ccccc21)NCC1Cn2cccc2C(=O)N1Cc1ccccc1 (stereo not given) | -5% | i | -9% | ? | i
COc1ccccc1C(=O)Nc1cc(C2CC2)nn1-c1ccccc1 | ? | i | 22µM* | . | .
Cc1ccc(-c2cc3c(=O)n(CCNC(=O)c4cc(F)ccc4F)ccn3n2)c(C)c1 | -10% | i | -19% | -20% | ?
Cc1noc(-c2ccccc2Cl)c1C(=O)NCCCc1ccccc1 | 45µM* | 2% | ? | 0% | i
SMILES | HEK293 tox | GPT2 inh | 3T3 cytotox | hNpr1 antagonist | FLuc inh
COc1ccc(OCC(O)CN2CCC(=O)N(CC(C)(C)C)Cc3cc4c(cc32)OCO4)cc1 (stereo not given) | 50µM* | . | ? | . | .
Cc1ccc(-c2cc3c(=O)n(CCNC(=O)Cc4ccsc4)ccn3n2)cc1C | ? | -6% | ? | -16% | 5µM*
CN(C)c1ccc2nnc(-c3cc(C(=O)NCCc4ccccn4)ccn3)n2n1 | -13%[172 µM] | 0%[88.5 µM] | ? | 0%[70.6 µM] | i
CSc1ccccc1-c1ccc(N2CCN(C)CC2)nn1 | 4% | i | i | -4% | 16µM*
Cn1ncc2c(C(=O)NCc3ccc(Cl)cc3)cc(-c3ccccc3C(F)(F)F)nc21 | 32µM* | . | ? | . | .
O=C(NCCc1cccnc1)c1ccc(-c2nnc3ccc(NC(=O)C4CCC4)cn23)cc1 | ? | i | 35µM* | -1% | i
COc1ccc(-c2noc([C@@H]3C[C@H](NCc4ccc(S(C)(=O)=O)cc4)CN3C)n2)cc1 | ? | 0% | -29% | ? | 45µM*
CCOC(=O)c1cc2cc(NC(=O)C3=CC(C)(C)Oc4ccc(OC)cc43)ccc2o1 | 45µM* | . | ? | . | .
Cc1ccc(-n2nc(C)c([C@@H]3C=C[C@@H](NC(=O)NC4CCCCC4)C3)c2C)cc1Cl | ? | -10%[88.5 µM] | ? | -20%[70.6 µM] | 8.9µM*
O=C(COc1ccccc1)N[C@H]1CO[C@H]2[C@@H]1OC[C@@H]2n1cc(CC2CCCCC2)nn1 | -11%[172 µM] | -8%[88.5 µM] | 40µM* | 6%[70.6 µM] | i
CC(C)(C#N)c1ccc(-c2cc(CO)ccn2)cc1 | ? | ? | ? | -18% | 32µM*
COC(=O)c1cn([C@H]2CO[C@H]3[C@@H]2OC[C@H]3OC(=O)Nc2cccc(C#N)c2)nn1 | -5%[172 µM] | i | i | 4%[70.6 µM] | i
Cc1ccccc1-c1cc(O)c2c(c1)CN(Cc1nccn1C)CCO2 | ? | 2% | -29% | -8% | i
COc1ccc(CCc2nc3nccc(-c4ccc(F)cc4OC)n3n2)cc1 | ? | -4% | ? | -1% | i
CC(C)CCC(=O)N1CCN(c2nc3c(s2)CN(C)CC3)CC1 | ? | i | -6% | 3% | ?
COc1ccccc1CNC[C@H]1Cn2c(-c3cccc(Cl)c3)cnc2CO1 | 79µM* | i | ? | 0%[70.6 µM] | i
O=C1OCC2(CCN(Cc3c[nH]c4ccccc34)C2)N1Cc1ccccc1 (stereo not given) | ? | i | 89µM* | -22%[70.6 µM] | i
